# An excerpt weighted towards active compounds, which were near 0.43% of everything screened.
# GAA glycogen = alters human alpha-glucosidase cleavage of glycogen; recombinant GAA, glycogen substrate, Amplex Red glucose oxidase fluorescence; P10253; 300,000 compounds, 0.38% hits; Potency, µM (series often up to 76.4 µM), inactives show at the top dose activity change, negative = inhibition, hits mostly inhibitors;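 further: potency means the concentration at half of the fitted maximal effect; 0% = full enzyme reaction and -100% = no-enzyme basal signal; the screen sought inhibitors and activators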
#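 Recombinant human enzyme (4 nM); glycogen substrate; 37 C, 40 min, pH 5.0. Readout: coupled glucose oxidase/Amplex Red fluorescence.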
# N370S GC mod = N370S glucocerebrosidase modulation, Gaucher chaperone candidate; P04062; 330,000 compounds, 0.092% hits; Potency, µM (doses to about 59.4 µM), without a hit: at the highest dose activity change, negative = inhibition, usual class: inhibitors; N370S GC spleen homogenate, 4MU-glucoside fluorescence;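 further: potency means the concentration at half of the fitted maximal effect; 0% = full enzyme activity and -100% = no enzyme basal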
# GLA inh pH 4.5 = alpha-galactosidase A (human) inhibition, pH 4.5; P06280; purified enzyme, 4-MU-alpha-Gal fluorescence, pH 4.5; activity change, negative = inhibition, % at 105 µM; 230,000 tested, under 10 active; AID 1467;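 further: 0% = full activity with enzyme and -100% = basal without enzyme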
# Target sequence (P06280 whole entry, looked up): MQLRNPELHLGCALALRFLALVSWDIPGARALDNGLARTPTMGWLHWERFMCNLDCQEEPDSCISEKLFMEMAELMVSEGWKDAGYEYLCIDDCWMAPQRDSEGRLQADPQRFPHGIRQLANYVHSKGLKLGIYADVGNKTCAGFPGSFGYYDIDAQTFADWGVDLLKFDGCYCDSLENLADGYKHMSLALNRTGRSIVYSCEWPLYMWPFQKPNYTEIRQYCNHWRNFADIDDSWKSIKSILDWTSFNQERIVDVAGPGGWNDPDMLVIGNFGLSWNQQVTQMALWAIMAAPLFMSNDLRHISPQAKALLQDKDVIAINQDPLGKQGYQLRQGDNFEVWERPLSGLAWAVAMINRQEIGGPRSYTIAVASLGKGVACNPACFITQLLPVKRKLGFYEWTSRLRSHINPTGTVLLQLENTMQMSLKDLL
# GLA spleen mod = inhibits or activates alpha-galactosidase in human spleen homogenate; P06280; human spleen homogenate, 4MU-alpha-Gal fluorescence, 40 min; Potency, µM (top dose mostly 80 µM), without a hit: at the highest dose activity change, negative = inhibition, actives largely listed as inhibitors; 240,000 compounds, 0.008% hits; AID 2107;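 further: potency means the concentration at half of the fitted maximal effect; 0% = enzyme with vehicle and -100% = no enzyme basal signal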
#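 Inhibition or activation of alpha-galactosidase in human spleen homogenate is scored by 4-MU fluorescence after 40 min at 37C, pH 5.0, with 1 mM substrate. AC50s come from concentration-response fitted to the Hill equation.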
# GAA inhib = blocks human lysosomal alpha-glucosidase; P10253; purified human GAA, 4-MU-alpha-glucoside fluorescence; Potency, µM (doses to about 76.9 µM), for inactives: top-dose activity change, negative = inhibition, actives largely listed as inhibitors; 200,000 compounds, 0.005% hits; AID 1466;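 further: potency means the concentration at half of the fitted maximal effect; plate controls were uninhibited enzyme wells for no effect and no-enzyme background for full effect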
#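 Human enzyme at 4 nM with 400 uM 4-methylumbelliferyl-alpha-D-pyranoside, citrate/phosphate buffer pH 5.0, 0.005% Tween-20, 20 min at room temperature. Compounds up to 77 uM. 4-MU fluorescence (Ex 365/Em 440) read after NaOH/glycine stop; AC50 from Hill fit.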
# aGlu spleen mod = inhibitors or activators of human alpha-glucosidase in spleen homogenate; P10253; human spleen homogenate, 4-MU-alpha-glucoside fluorescence; Potency, µM (doses to about 79.9 µM), inactives show top-dose activity change, negative = inhibition, usual class: inhibitors; 240,000 compounds, 0.006% hits; AID 2112;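 further: potency means the concentration at half of the fitted maximal effect; 0% = enzyme with vehicle and -100% = no enzyme basal signal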
#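 AC50 values come from Hill-equation fits of concentration-response data, normalized to no-enzyme and full-activity controls. Enzyme source: 1 ug human spleen homogenate; 1 mM fluorogenic 4-MU glucoside, pH 5.0 citrate buffer, 37 C, 40 min.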
# Starred values were filed as active, the others as inactive; ? = inconclusive; . = no result shown; [ ] = remark or other dose. The call rests on the fitted dose curve; in most records, active means well fitted curve in the direction sought with a large enough effect; inconclusive means small, poorly fitted or top-dose-only effect, or another doubt; inactive means no such curve, though single readings can be large; an effect the other way counts as inactive or inconclusive.
SMILES,GAA glycogen,N370S GC mod,GLA inh pH 4.5,GLA spleen mod,GAA inhib,aGlu spleen mod
CCOC(=O)Nc1ccc2c(c1)Nc1ccccc1S2,14µM*,-5%,-8,0%,-10%,2%
C/C(=C\C(=O)c1cccnc1)Nc1ccc(O)cc1,14µM*,-26%,-15,-6%,-11%,-12%
CC(=O)[C@]1(O)Cc2c(O)c3c(c(O)c2[C@@H](O[C@H]2C[C@H](N)[C@H](O)[C@H](C)O2)C1)C(=O)c1c(O)cccc1C3=O,.,-18%,-4,-8%,.,-9%
C=C(C)/C=N/NC(=S)Nc1ccc(S(=O)(=O)N2CCOCC2)cc1,25µM*,-7%,-2,3%,.,12%
O=C(NC(=S)NNC(=O)c1cccs1)c1ccco1,28µM*,2%,-6,-16%,-6%,-18%
Cc1ccc(S(=O)(=O)/C=C\C#N)cc1,.,-4%,5,4%,.,16%
CCOC(=O)CN=C1CC(C)(C)CC2=C1Sc1ncnc(N(C)C)c1N2,28µM*,-4%,0,6%,0%,-1%
CC(=O)N1CCN(c2ccc(NCc3cccc4ccccc34)cc2)CC1,-16%[15.3 µM],?,.,.,.,.
CN(C)c1ccc(N2C(=O)CC(Nc3ccc(N4CCOCC4)cc3)C2=O)cc1 (stereo not drawn),?,-2%,-10,-4%,0%,-2%
C=C(C)CC(C)(C)C,.,1%,.,4%,.,-4%
CCCCc1cc2c(cn1)=C(OC(=O)c1ccco1)C(C)(OC(=O)CC)C(=O)C=2 (stereo not drawn),.,4%[12.8 µM],8,0%[17.5 µM],.,-3%[17.4 µM]
CCOC(=O)CNc1c(-c2ccc(Cl)cc2)nc2cnccn12,40µM*,2%,3,3%,?,1%
Cc1ccc2c(c1)N(CCCC(=O)NCc1cccc(F)c1)C(=O)CO2,45µM*,.,.,.,.,.
N#Cc1c(/N=C/c2cc3ccccc3s2)sc2c1CCC2,-14%,5%,8,4%,-7%,0%
Cc1cc(=O)c2c(O)c3c(O)cc(O)c4c5c(O)cc(O)c6c(O)c7c(=O)cc(C)c8c1c2c(c34)c(c65)c78,.,-6%,-7,-12%,.,-4%
O=C(NNc1cc(N2CCOCC2)nc(N2CCOCC2)n1)c1ccc(Cl)c(Cl)c1,-6%,10%,-14,0%,-13%,-10%
CCN(CCN(C)C)C(=O)C1CCN(S(=O)(=O)c2c(C)noc2/C=C/c2ccccc2F)CC1,0%[76.3 µM],7.1µM*,.,.,.,.
C/C=C(/C)C(=O)OC1C(OC(C)=O)[C@@]2(CO)C(O)C[C@@]3(C)C(=CCC4[C@@]5(C)CCC(OC6OC(C(=O)O)[C@@H](O[C@@H]7OC(CO)C(O)C(O)C7O)C(O)[C@H]6O[C@@H]6OC(CO)C(O)C(O)C6O)[C@](C)(CO)C5CC[C@@]43C)C2CC1(C)C (stereo partly drawn),.,16µM*,3,?,.,-2%
CCOc1ccc(NC(=S)N(CCCN2CCOCC2)Cc2cn(C)c3ccccc23)cc1,-16%,5%,-4,-7%,-4%,-1%
CC[C@H](C)[C@H](NC(=O)[C@H](CC(=O)O)NC(=O)[C@H](CC(C)C)NC(=O)[C@H](NC(C)=O)C(c1ccccc1)c1ccccc1)C(=O)N[C@H](C(=O)N[C@@H](Cc1c[nH]c2ccccc12)C(=O)O)[C@@H](C)CC,.,2%,.,9%,.,3%
COc1cc2oc(-c3ccc(O)cc3)cc(=O)c2c(O)c1OC,-16%,10µM*,2,5%,.,2%
COc1ccc(NCCNc2ccc(OC)cc2)cc1,7.9µM*,5%,5,0%,1%,-9%
COc1ccc(/C=N/Nc2ccccn2)cc1OC,?,18%,-4,-7%,.,-6%
CCOc1ccc(Cc2nnc(SCC(=O)c3ccc(OC)cc3)o2)cc1,-8%,3%,0,2%,-14%,-5%
COc1cccc(-c2nc(NCCc3c[nH]c4ccc(OC)cc34)c3ccccc3n2)c1,.,14µM*,-2,8%,.,2%
SMILES,GAA glycogen,N370S GC mod,GLA inh pH 4.5,GLA spleen mod,GAA inhib,aGlu spleen mod
COc1ccc(NC(=O)NNC(=O)C(O)(c2ccccc2)c2ccccc2)cc1,-7%[76.3 µM],-1%,.,.,.,.
CC[C@H](C)Cc1cn([C@@H](CCCN=C(NC(=O)OC(C)(C)C)NC(=O)OC(C)(C)C)C(=O)NCCCCCCCCCCC(=O)N2CCN(C(=O)OC(C)(C)C)CC2)nn1,.,16µM*,.,.,.,.
CO[C@H]1COC(=O)C/C=C\[C@H](C)[C@@H](OC)COC(=O)[C@@H](C)COC(=O)C/C=C\[C@@H]1C,.,-6%[12.8 µM],.,-9%[17.5 µM],.,-4%[17.4 µM]
CC1=NNC(=O)C1CC(=O)N/N=C/C(Br)=C/c1ccccc1 (stereo not drawn),?,-3%,0,14%,.,12%
Cc1ccc(SCc2cc(=O)c3c(=O)n(-c4ccccc4)[nH]c3[nH]2)cc1,10µM*,-5%,-15,-4%,-14%,-2%
CC(NC(=O)Nc1ccccc1O)(C(F)(F)F)C(F)(F)F,16µM*,3%,-14,6%,-12%,3%
O=C(O)c1cc(O)c2c(c1)[C@H]([C@H]1c3cc(C(=O)O)cc(O)c3C(=O)c3c(O[C@@H]4OC(CO)C(O)C(O)C4O)cccc31)c1cccc(O[C@@H]3OC(CO)C(O)C(O)C3O)c1C2=O (stereo partly drawn),.,-23%,-12,?,.,1%
CN1CCN(Cc2nc3ccccc3c(=O)n2Cc2nc(-c3cccc([N+](=O)[O-])c3)cs2)CC1,15%,6%,8,-7%,-1%,-5%
O=C(NC(=S)N1CCN(c2ccc(O)cc2)CC1)c1cccs1,10µM*,-6%,-2,5%,.,-2%
O=C(NNc1c2ccccc2nc2ccccc12)c1ccccc1O,7%,14%,5,23%,-3%,-5%
CCOC(=O)c1[nH]nc(-c2cc(CC)c(O)cc2O)c1-c1cscn1,12µM*,-7%,1,-8%,-5%,7%
COCCCNc1nc2c([nH]1)c(=O)[nH]c(=O)n2C,?,12%,.,3%,-4%,-3%
C#CCOCCOCCOCCNc1nc(N2CCN(C(=O)CCCCCCCCCCNC(=O)[C@H](CO)n3cc(CCCCCN)nn3)CC2)nc(N2CCN(C(=O)CCCCCCCCCCNC(=O)[C@H](CCCN=C(N)N)n3cc(C[C@@H](C)CC)nn3)CC2)n1,.,13µM*,.,.,.,.
Cc1ccn2c(Nc3ccc4c(c3)OCO4)c(-c3ccc(C)o3)nc2c1,4µM*,.,.,.,.,.
Brc1csc(/C=N/Nc2nc3ccccc3s2)c1,?,9%,-8,1%,-2%,-2%
COc1ccc(CNc2n[nH]c(NCc3ccc(OC)c(OC)c3)n2)cc1OC,22µM*,2%,-1,-3%,2%,3%
CCc1cccc2cc(C(O)CNC(C)(C)C)oc12 (stereo not drawn),.,-7%,.,-9%,.,0%
NCC(=O)N[C@@H](CCCN=C(N)N)C(=O)NCC(=O)N[C@@H](CC(=O)O)C(=O)N[C@@H](CO)C(=O)N1CCC[C@H]1C(=O)O,.,0%,.,-7%,.,0%
CC1(C(=O)O)Sc2[nH]c(=O)sc2C2c3ccccc3OC(=O)C21 (stereo not drawn),25µM*,-8%,2,6%,1%,5%
CNC(=S)Nc1ccc(Nc2ccccc2)cc1,25µM*,0%,5,0%,7%,-2%

# Assay outcomes (PubChem BioAssay)
